Results from the supplement of paper PMC13380429.
Values without a mark were called inactive.

system: Vero E6 infected with SARS-CoV-2; experiment: inhibition of SARS-CoV-2 cytopathic effect; higher = more antiviral protection, active = above 15; conditions: 100 nM; 48 h

| Compound | inhibition of SARS-CoV-2 cytopathic effect [%] |
| --- | --- |
| Cc1cc(I)ccc1Nc1c(C(=O)NOCC2CC2)cc(F)c(F)c1F | 7.71 |
| CO[C@H]1C[C@H](O[C@H]2[C@H](C)O[C@@H](O[C@@H]3/C(C)=C/C[C@@H]4C[C@@H](C[C@]5(C=C[C@H](C)[C@@H](C6CCCCC6)O5)O4)OC(=O)[C@@H]4C=C(C)[C@@H](O)[C@H]5OC/C(=C\C=C\[C@@H]3C)[C@]54O)C[C@@H]2OC)O[C@@H](C)[C@@H]1O [doramectin] | 1.24 |
| Cc1c(N)nc([C@H](CC(N)=O)NC[C@H](N)C(N)=O)nc1C(=O)N[C@H](C(=O)N[C@H](C)[C@@H](O)[C@H](C)C(=O)N[C@H](C(=O)NCCc1nc(-c2nc(C(=O)NCCC[S+](C)C)cs2)cs1)[C@@H](C)O)[C@@H](OC1OC(CO)C(O)C(O)C1OC1OC(CO)C(O)C(OC(N)=O)C1O)c1cnc[nH]1 (stereo not given in full) [bleomycin] | -1.47 |
| c1ccc2c(CC3=NCCN3)cccc2c1 [naphazoline] | 0.05 |
| CC(C)(N)Cc1ccccc1 [phentermine] | 2.37 |
| FC(F)(F)c1ccc(CNc2ccc(Cc3c[nH]c4ncc(Cl)cc34)cn2)cn1 [pexidartinib] | 0.98 |
| COc1ccc(-c2oc3c(CC=C(C)C)c(O[C@@H]4O[C@H](CO)[C@@H](O)[C@H](O)[C@H]4O)cc(O)c3c(=O)c2O[C@@H]2O[C@@H](C)[C@H](O)[C@@H](O)[C@H]2O)cc1 [icariin] | 1.25 |
| O=C(COc1ccc(Cl)cc1)N1CCN(Cc2ccc3c(c2)OCO3)CC1 [fipexide] | 1.92 |
| O=C1CC[C@@H](C(=O)N2CSC[C@H]2C(=O)O)N1 [pidotimod] | -1.22 |
| Cc1ccccc1-n1c(CF)nc2ccc(N)cc2c1=O [afloqualone] | -0.71 |
| CN1c2cc3c(cc2N=C(c2ccc(C(=O)O)cc2)c2ccccc21)C(C)(C)CCC3(C)C | -1.76 |
| c1coc(CNc2ncnc3[nH]cnc23)c1 [kinetin] | 1.35 |
| NC(=O)CC[C@H](N)C(=O)O [L-glutamine] | 0.59 |
| COc1ccc(C(=O)/C(Cc2cc(OC)c(OC)c(OC)c2)=C(\C(=O)O)c2ccc3c(c2)OCO3)cc1 | -0.33 |
| C[S+](CC[C@H](N)C(=O)O)C[C@H]1O[C@@H](n2cnc3c(N)ncnc32)[C@H](O)[C@@H]1O (stereo not given in full) [ademetionine] | -2.58 |
| CCC[C@@]1(CCc2ccccc2)CC(O)=C([C@H](CC)c2cccc(NS(=O)(=O)c3ccc(C(F)(F)F)cn3)c2)C(=O)O1 [tipranavir] | 1.56 |
| CC(C)(C)CC(C)(C)c1ccc(OCCOCC[N+](C)(C)Cc2ccccc2)cc1 [benzethonium] | -12.9 |
| CCC(C)SSc1ncc[nH]1 (stereo not given) | 1.61 |
| CCN1CCC[C@H]1CNC(=O)c1c(OC)ccc(Br)c1OC [remoxipride] | 0.28 |
| CC(=C(CCOC(=O)C(C)C)SSC(CCOC(=O)C(C)C)=C(C)N(C=O)Cc1cnc(C)nc1N)N(C=O)Cc1cnc(C)nc1N (stereo in doubt) [sulbutiamine] | 3.99 |

| Compound | inhibition of SARS-CoV-2 cytopathic effect [%] |
| --- | --- |
| O=C(Oc1cccc2cccnc12)c1ccccc1 [benzoxiquine] | -0.45 |
| O=P(O)(NCCCl)NCCCl [palifosfamide] | 3.57 |
| O=P(O)(O)CN(CCN(CP(=O)(O)O)CP(=O)(O)O)CP(=O)(O)O | -0.33 |
| Clc1ccc(COC(Cn2ccnc2)c2ccc(Cl)cc2Cl)c(Cl)c1 (stereo not given) [miconazole] | -0.38 |
| CC(C)(O)CC(=O)NCCn1ccc2ncnc(Nc3ccc(Oc4cccc(C(F)(F)F)c4)c(Cl)c3)c21 | 3.51 |
| CCOC(=O)[C@@H](N)Cc1ccc(-c2cc(O[C@H](c3ccc(Cl)cc3-n3ccc(C)n3)C(F)(F)F)nc(N)n2)cc1 [telotristat-ethyl] | -1.08 |
| CC[C@@H](C(N)=O)N1CCCC1=O [levetiracetam] | 0.01 |
| O=C1NC(c2ccccc2)(c2ccccc2)C(=O)N1COP(=O)(O)O [fosphenytoin] | 13.5 |
| Cc1cc(-c2cc(OC(=O)c3ccccc3)ccc2Cl)cc2nnc(Nc3ccc(OCCN4CCCC4)cc3)nc12 | 2.44 |
| CC(C)(C)c1ccc(-c2nc3c(N4CCN(Cc5ccc6nccnc6c5)CC4)cccc3[nH]2)cc1 | 1.44 |
| COc1cc2c(Oc3ccc4[nH]c(C)cc4c3F)ccnc2cc1OCC1(N)CC1 [anlotinib] | 1.56 |
| COc1cc2ncnc(Nc3ccc(F)c(Cl)c3)c2cc1OCCCN1CCOCC1 [gefitinib] | -4.25 |
| COc1cccc2c1C(=O)c1c(O)c3c(c(O)c1C2=O)C[C@@](O)(C(=O)CO)C[C@@H]3O[C@H]1C[C@H](N)[C@H](O[C@@H]2CCCCO2)[C@H](C)O1 [pirarubicin] | -0.19 |
| CCCCc1ccc(C(N)=O)nc1 [bupicomide] | -0.52 |
| Cn1ncnc1[C@H]1c2n[nH]c(=O)c3cc(F)cc(c23)N[C@@H]1c1ccc(F)cc1 [talazoparib] | 2.17 |
| CSc1ccc(C(=O)N[C@@H]2CCCC[C@@H]2NC(=O)CNC(=O)c2cc(C(F)(F)F)ccc2NC(=O)NC(C)C)cc1 | 0.52 |
| NS(=O)(=O)c1ccc(NC(=O)Nc2ccc(F)cc2)cc1 | 0.78 |
| CC(C(=O)O)c1ccc(C(=O)c2cccs2)cc1 (stereo not given) [suprofen] | -0.86 |
| COC(=O)C1=C(C)NC(C)=C(C(=O)OCC(C)C)C1c1ccccc1[N+](=O)[O-] (stereo not given) [nisoldipine] | -2.24 |
| CN1C(=O)N(c2ccc(C#N)c(C(F)(F)F)c2)C(=O)[C@]1(CO)c1ccccc1 [GLPG0492-R-enantiomer] | 0.3 |
